Measurements as given in PubChem BioAssay (Tox21).
Inconclusive results are not listed. The source made the active and inactive calls. Unless noted, the call rests on the fitted dose curve; in most records, active means well fitted curve in the direction sought with a large enough effect in the repeat runs; inconclusive means weak or mixed curves; inactive means no such curve, though single readings can be large; an effect the other way counts as inactive or inconclusive.

Tests used:
[1] = qHTS assay to identify small molecule agonists of the RXR signaling pathway - cell viability counter screen (AID 1159529);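 further: HEK 293T cells carrying an RXR-alpha UAS beta-lactamase reporter; nearly all actives have a fitted effect of over 50% in size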
Method in brief: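 Counter screen: CellTiter-Glo luminescence. Cells: RXR-alpha-UAS-bla HEK 293T. Medium: 2% charcoal-stripped FBS. Treatment: 16 h, 37 C. Reagent incubation: 30 min, RT.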

[2] = qHTS assay to identify small molecule antagonists of the retinoid acid receptor (RAR) signaling pathway - cell viability counter screen (AID 1159551); further: nearly all actives have a fitted effect of over 35% in size
Method in brief: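 Following overnight attachment, C3RL4 reporter cells received DMSO-dissolved compounds and then retinol (1 uM final). Six hours later at 37 C, ATP content was measured by CellTiter-Glo luminescence.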

[3] = qHTS assay to identify small molecule antagonists of the retinoic acid receptor (RAR) signaling pathway (AID 1159552; further: nearly all actives have a fitted effect of over 50% in size)
Method in brief: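 Antagonism of retinol-induced RARE reporter activity was measured in C3RL4 cells. Exposure to compounds and 1 uM final retinol lasted 6 hr at 37 C, with luminescence as endpoint.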

[4] = qHTS assay to identify small molecule agonists of the retinoic acid receptor (RAR) signaling pathway (AID 1159553)
Method in brief: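 Cell line C3RL4, RARE luciferase reporter. Treatment: compounds in DMSO, 6 hr, 37 C, 5% CO2, after overnight plating. Detection: luminescence, 30 min RT after reagent.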

[5] = qHTS assay to identify small molecule antagonists of the estrogen related receptor (ERR) signaling pathway from Tox21 library - cell viability counter screen (AID 1224834); further: nearly all actives have a fitted effect of over 30% in size
Method in brief: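 Viability readout (CellTiter-Fluor fluorescence, 30 min at 37 C) multiplexed with the ERR assay; cells treated 17.5 h at 37 C with compounds delivered in DMSO.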

[6] = target: Luciferin 4-monooxygenase (Photinus pyralis) (UniProt P08659); test: qHTS assay to identify small molecule inhibitors of firefly luciferase (AID 1224835); further: nearly all actives have a fitted effect of over 25% in size
Method in brief: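 Inhibition of purified Photinus luciferase is measured by luminescence. Substrate levels (D-luciferin, ATP) sit at their KM values. Each compound is tested in a concentration series.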

[7] = qHTS assay to identify small molecule agonists of the constitutive androstane receptor (CAR) signaling pathway - cell viability counter screen (AID 1224836); further: nearly all actives have a fitted effect of over 45% in size
Method in brief: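 Double-stable HepG2 hepatoma cells (hCAR plus CYP2B6-2.2kb) are treated for 23 h at 37 C with test compounds in 15-point concentration series. PK11195 at 0.75 uM final is co-added. Cell viability is quantified by CellTiter-Fluor.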

[8] = qHTS assay to identify small molecule antagonists of the constitutive androstane receptor (CAR) signaling pathway - cell viability counter screen (AID 1224837); further: nearly all actives have a fitted effect of over 45% in size
Method in brief: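 Fluorescence from CellTiter-Fluor served as the viability signal. Human hepatoma HepG2 cells stably bearing hCAR and CYP2B6-2.2kb received compound plus CITCO (50 nM final) for 23 hr.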

[9] = target: Nuclear receptor subfamily 1 group I member 3 (Homo sapiens) (UniProt Q14994); test: qHTS assay to identify small molecule antagonists of the constitutive androstane receptor (CAR) signaling pathway (AID 1224838);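 further: HepG2 cells stably expressing hCAR with CYP2B6 luciferase reporter stimulated by CITCO; nearly all actives have a fitted effect of over 40% in size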
Method in brief: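 Quantitative HTS in double-stable HepG2-CYP2B6-hCAR cells. After 4 h plating, cells get compound (15 concentrations) and CITCO at 50 nM final, incubate 24 h at 37 C, then ONE-Glo luminescence is read.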

[10] = target: Nuclear receptor subfamily 1 group I member 3 (Homo sapiens) (UniProt Q14994); test: qHTS assay to identify small molecule agonists of the constitutive androstane receptor (CAR) signaling pathway (AID 1224839);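 further: HepG2 cells stably carrying human CAR and a CYP2B6 luciferase reporter; nearly all actives have a fitted effect of over 15% in size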
Method in brief: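 Readout: firefly luciferase luminescence via ONE-Glo. System: HepG2 double-stable for hCAR and CYP2B6-2.2kb. Conditions: 15-point compound titration, PK11195 at 0.75 uM final, 24 h incubation.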

[11] = qHTS assay to identify small molecule antagonists of the estrogen related receptor signaling pathway with the pleiotropic PPARgamma coactivator (PGC) from Tox21 10K library - cell viability counter screen (AID 1224840; active means well fitted cell-killing curve with a large enough effect in the repeat runs, not every such curve was filed as active; further: nearly all actives have a fitted effect of over 40% in size)
Method in brief: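 Compounds in DMSO, alongside positive and negative controls, were pinned onto PGC/ERR cells (2,000 per well). Exposure lasted 17.5 hours at 37 C, followed by a 30-minute CellTiter-Fluor incubation and fluorescence reading.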

[12] = qHTS assay to identify small molecule agonists of the hypoxia (HIF-1) signaling pathway - cell viability counter screen (AID 1224844; calls by dose curve; further: nearly all actives have a fitted effect of over 50% in size)
Method in brief: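 Luminescent ATP content (CellTiter-Glo, 30 min, room temperature) served as the viability measure in HRE-bla ME-180 cells exposed to compounds for 17 hrs in low-serum medium (0.5% dialyzed FBS).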

[13] = qHTS assay to identify small molecule agonists of H2AX (AID 1224845; active means well fitted activation curve with a large enough effect in the signal ratio in the repeat runs, not every such curve was filed as active; the % refers to the signal ratio)
Method in brief: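 Phospho-H2AX Ser139 measured by HTRF (ex 320 nm; em 665 and 620 nm) after 24 hr antibody incubation. Compounds, 15 concentrations, 0.76% DMSO, were applied to CHO-K1 cells for 3hr at 37C before lysis.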

[14] = qHTS assay to identify small molecule agonists of the hypoxia (HIF-1) signaling pathway (AID 1224846; active means well fitted activation curve with a large enough effect in the signal ratio in the repeat runs, not every such curve was filed as active; the % refers to the signal ratio)
Method in brief: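 Measured by blue/green FRET after loading CCF4-AM: beta-lactamase expressed from a hypoxia response element in ME-180 cells. Test agents were delivered in DMSO and left 17 hrs; cells had been plated 5 hrs earlier in low-serum (0.5% dialyzed FBS) medium.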

[15] = qHTS RealTime-Glo MT Cell Viability Assay in HepG2 cells - 24 hour (AID 1224867); further: nearly all actives have a fitted effect of over 50% in size
Method in brief: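 Viability was tracked continuously by NanoLuc luminescence from prosubstrate reduced by living HepG2 cells, at successive time points over 40 h of compound exposure. Cells with reagent were preincubated 5 h at 37 °C before compound addition.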

[16] = qHTS assay to identify small molecule agonists of H2AX - cell viability counter screen (AID 1224847; calls by dose curve;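 further: wild-type CHO-K1 cells; top concentration of the series differs between compounds; nearly all actives have a fitted effect of over 30% in size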)
Method in brief: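 For this counter screen, overnight-attached CHO-K1 cells received test compounds (15 concentrations, 0.76% DMSO final); 3 hr later at 37C, CellTiter-Glo reagent was added and luminescence recorded after 30 min at room temperature.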

[17] = target: Thyrotropin receptor (Homo sapiens) (UniProt P16473); test: qHTS assay to identify small molecule agonists of the thyroid stimulating hormone receptor (TSHR) signaling pathway (AID 1224843; calls by dose curve; further: nearly all actives have a fitted effect of over 45% in size)
Method in brief: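 HEK293 cells stably bearing the thyrotropin receptor were plated at 800 cells/well and challenged with compound (30 min, RT). Accumulated cAMP was quantified via cAMP-d2 competing for cryptate-tagged antibody.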

[18] = qHTS assay to identify small molecule antagonists of the estrogen related receptor signaling pathway with the pleiotropic PPARgamma coactivator (PGC) from Tox21 10K library (AID 1224841; call rule not given here)
Method in brief: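 Compound exposure ran 18 hours at 37 C in PGC/ERR cells (2,000/well) that had first rested 6 hours in a 37 C/5% CO2 incubator. Luciferase activity was then detected with One-Glo after a 30-minute room-temperature step.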

[19] = qHTS assay to identify small molecule antagonists of the estrogen related receptor (ERR) signaling pathway from Tox21 library (AID 1224848); further: nearly all actives have a fitted effect of over 50% in size
Method in brief: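 Reading was by luminescence 30 min after ONE-Glo addition. Before that, ERR cells at 2,000 per well had rested 6 h at 37 C/5% CO2 and then received pin-tooled compounds in DMSO for 18 h at 37 C.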

[20] = qHTS assay to identify small molecule agonists of the estrogen related receptor (ERR) signaling pathway from Tox21 library (AID 1224849; calls by dose curve; further: nearly all actives have a fitted effect of over 15% in size); settings: ERR reporter cell line, ONE-Glo luciferase, 18 h; at 92.4 µM (top of the series) unless noted
Method in brief: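 We plated ERR reporter cells, waited 6 h, added compounds in DMSO by pin tool and incubated them 18 h at 37 C. ONE-Glo was then added and luminescence read after 30 min.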
On the % scale 0 is the no-effect control and ±100 the full control effect.

Thyrotropin receptor (Homo sapiens), sequence (P16473 whole entry, looked up): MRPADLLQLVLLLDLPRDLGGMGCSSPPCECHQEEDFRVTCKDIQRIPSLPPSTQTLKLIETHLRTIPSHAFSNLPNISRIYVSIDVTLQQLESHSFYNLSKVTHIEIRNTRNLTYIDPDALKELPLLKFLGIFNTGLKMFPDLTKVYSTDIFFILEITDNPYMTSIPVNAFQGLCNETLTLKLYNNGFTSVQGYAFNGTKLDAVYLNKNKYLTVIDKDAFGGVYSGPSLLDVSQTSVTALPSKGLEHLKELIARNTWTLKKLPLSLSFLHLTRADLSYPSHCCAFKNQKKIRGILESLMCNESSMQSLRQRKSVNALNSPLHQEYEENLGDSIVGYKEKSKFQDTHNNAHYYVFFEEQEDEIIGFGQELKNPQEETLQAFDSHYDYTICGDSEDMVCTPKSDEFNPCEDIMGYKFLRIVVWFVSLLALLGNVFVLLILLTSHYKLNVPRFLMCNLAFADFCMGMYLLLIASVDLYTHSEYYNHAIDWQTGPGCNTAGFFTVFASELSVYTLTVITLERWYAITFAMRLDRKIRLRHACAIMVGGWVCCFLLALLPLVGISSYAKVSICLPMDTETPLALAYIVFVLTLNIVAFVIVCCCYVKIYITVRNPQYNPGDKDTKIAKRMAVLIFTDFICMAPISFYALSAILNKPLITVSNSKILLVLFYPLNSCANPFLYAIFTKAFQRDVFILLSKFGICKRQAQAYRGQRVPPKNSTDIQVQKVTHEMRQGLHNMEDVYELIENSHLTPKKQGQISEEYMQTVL
Nuclear receptor subfamily 1 group I member 3 (Homo sapiens), sequence (Q14994 whole entry, looked up): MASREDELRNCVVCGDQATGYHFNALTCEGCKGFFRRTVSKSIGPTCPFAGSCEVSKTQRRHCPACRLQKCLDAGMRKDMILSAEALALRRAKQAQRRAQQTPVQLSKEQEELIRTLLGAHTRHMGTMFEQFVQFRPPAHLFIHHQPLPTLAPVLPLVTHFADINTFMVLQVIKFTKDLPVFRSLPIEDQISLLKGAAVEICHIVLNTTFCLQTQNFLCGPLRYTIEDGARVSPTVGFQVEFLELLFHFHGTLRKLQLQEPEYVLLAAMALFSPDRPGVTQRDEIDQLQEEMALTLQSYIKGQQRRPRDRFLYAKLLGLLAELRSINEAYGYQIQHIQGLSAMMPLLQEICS
Luciferin 4-monooxygenase (Photinus pyralis), sequence (P08659 whole entry, looked up): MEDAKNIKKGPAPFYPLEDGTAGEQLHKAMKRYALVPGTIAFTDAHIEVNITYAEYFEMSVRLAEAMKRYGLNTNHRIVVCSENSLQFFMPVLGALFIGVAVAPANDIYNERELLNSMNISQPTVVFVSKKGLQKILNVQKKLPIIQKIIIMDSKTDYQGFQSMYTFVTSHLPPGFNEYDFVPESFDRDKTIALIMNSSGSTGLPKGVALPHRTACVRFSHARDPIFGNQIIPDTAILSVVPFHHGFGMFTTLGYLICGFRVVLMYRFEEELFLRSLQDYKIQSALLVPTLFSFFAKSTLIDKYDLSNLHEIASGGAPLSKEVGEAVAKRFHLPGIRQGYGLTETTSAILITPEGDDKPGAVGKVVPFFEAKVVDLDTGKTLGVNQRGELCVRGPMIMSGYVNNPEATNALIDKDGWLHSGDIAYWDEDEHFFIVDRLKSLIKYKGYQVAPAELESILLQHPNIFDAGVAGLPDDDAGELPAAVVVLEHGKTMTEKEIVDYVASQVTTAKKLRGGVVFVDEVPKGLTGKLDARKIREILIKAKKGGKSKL

O=C(O)CSCC(=O)NC1CCSC1=O (stereo unspecified)
inactive: outcome [1] | outcome [2] | outcome [3] | Potency [4] | outcome [5] | Potency [6] | outcome [7] | outcome [8] | Potency [9] | Potency [10] | outcome [11] | outcome [12] | outcome [13] | outcome [14] | outcome [15]

Nc1nnnn1-c1ccccc1
inactive: outcome [1] | outcome [2] | outcome [3] | Potency [4] | outcome [5] | Potency [6] | outcome [7] | outcome [8] | Potency [9] | Potency [10] | outcome [11] | outcome [13] | outcome [14] | outcome [16] | outcome [15]

COC(=O)c1ccccc1C(=O)O
inactive: outcome [1] | outcome [2] | outcome [3] | Potency [4] | outcome [5] | Potency [6] | outcome [7] | outcome [8] | Potency [9] | Potency [10] | outcome [11] | outcome [12] | outcome [13] | outcome [14] | outcome [16] | outcome [15]

OCC(O)CN1CCN(c2ccccc2)CC1 (stereo unspecified)
inactive: outcome [1] | outcome [2] | outcome [3] | Potency [4] | outcome [5] | Potency [6] | outcome [7] | outcome [8] | Potency [9] | Potency [10] | outcome [11] | outcome [12] | outcome [13] | outcome [15]

CC(=O)O[C@H]1C[C@@H]2CC[C@@]1(C)C2(C)C
inactive: outcome [1] | outcome [2] | outcome [3] | Potency [4] | outcome [5] | Potency [6] | outcome [7] | outcome [8] | Potency [9] | Potency [10] | outcome [17] | outcome [12] | outcome [13] | outcome [14] | outcome [16] | outcome [15]

CC(C)Cn1cnc2c1c(=O)n(C)c(=O)n2C
inactive: outcome [1] | outcome [2] | outcome [3] | Potency [4] | outcome [5] | Potency [6] | outcome [7] | outcome [8] | Potency [9] | Potency [10] | outcome [17] | outcome [12] | outcome [13] | outcome [14] | outcome [16] | outcome [15]

CC1=C(C(=O)O)N2C(=O)[C@@H](NC(=O)[C@H](N)c3ccccc3)[C@H]2SC1
inactive: outcome [1] | outcome [2] | outcome [3] | Potency [4] | outcome [5] | Potency [6] | outcome [7] | outcome [8] | Potency [9] | Potency [10] | outcome [18] | outcome [12] | outcome [13] | outcome [16] | Potency [19] | activity change, positive = activation [20] 5.12% [at 42.5 µM] | outcome [15]

O=S(=O)(O)c1ccc2c(N=Nc3ccc(S(=O)(=O)O)c4ccccc34)c(O)c(S(=O)(=O)O)cc2c1
inactive: activity change, negative = cytotoxicity [1] 0.355% [at 6.97 µM] | activity change, negative = cytotoxicity [2] -2.67% [at 8.39 µM] | activity, negative = inhibition [3] 111% [at 8.39 µM] | activation [4] -2.37% [at 8.36 µM] | viability change, negative = cytotoxic [5] -6.16% [at 8.39 µM] | activity change, negative = inhibition [6] -3.96% [at 10.5 µM] | viability change, negative = cytotoxic [7] -7.02% [at 8.39 µM] | activity change, negative = cytotoxicity [8] -18.2% [at 8.39 µM] | activity, negative = inhibition [9] -7.08% [at 8.39 µM] | activation [10] 0.066% [at 8.39 µM] | viability change, negative = cytotoxic [11] -10.3% [at 8.39 µM] | activation [17] 3.55% [at 8.39 µM] | activation [14] -0.322% [at 7.01 µM] | activity change, negative = cytotoxicity [16] -5.59% [at 14 µM] | activity change, negative = cytotoxicity [15] -1.89% [at 6.97 µM]

Cc1c(C(=O)c2c[nH]n(C)c2=O)ccc(S(C)(=O)=O)c1C1=NOCC1
inactive: outcome [1] | outcome [2] | outcome [3] | Potency [4] | outcome [5] | Potency [6] | outcome [7] | outcome [8] | Potency [9] | Potency [10] | outcome [11] | outcome [12] | outcome [13] | outcome [14] | outcome [16] | outcome [15]

CCC(C(=O)OCCN1CCOC(c2ccccc2)C1C)c1ccccc1 (stereo unspecified)
inactive: outcome [1] | outcome [2] | outcome [3] | Potency [4] | outcome [5] | Potency [6] | outcome [7] | outcome [8] | Potency [9] | Potency [10] | outcome [11] | outcome [12] | outcome [13] | outcome [14] | activity change, positive = activation [20] -23.3% [at 42.5 µM] | outcome [15]

CCc1occc(=O)c1O
inactive: outcome [1] | outcome [2] | outcome [3] | Potency [4] | outcome [5] | Potency [6] | outcome [7] | outcome [8] | Potency [9] | Potency [10] | outcome [11] | outcome [12] | outcome [13] | outcome [14] | outcome [16] | outcome [15]

CC(=O)CC(=O)Nc1ccc(C)cc1C
inactive: outcome [1] | outcome [2] | outcome [3] | Potency [4] | outcome [5] | Potency [6] | outcome [7] | outcome [8] | Potency [9] | Potency [10] | outcome [17] | outcome [12] | outcome [13] | outcome [14] | outcome [16] | outcome [15]

CC(=O)OC1CCCCC1C(C)(C)C (stereo unspecified)
inactive: outcome [1] | outcome [2] | outcome [3] | Potency [4] | outcome [5] | Potency [6] | outcome [7] | outcome [8] | Potency [9] | Potency [10] | outcome [17] | outcome [12] | outcome [13] | outcome [14] | outcome [16] | outcome [15]

CC(O)CC(C)O (stereo unspecified)
inactive: outcome [1] | outcome [2] | outcome [3] | Potency [4] | outcome [5] | Potency [6] | outcome [7] | outcome [8] | Potency [9] | Potency [10] | outcome [11] | outcome [12] | outcome [13] | outcome [14] | outcome [16] | outcome [15]

CCCCCCCCCCCCCCC(=O)NC(CO)CCCCCCCCCCCCCC (stereo unspecified)
inactive: outcome [1] | outcome [2] | outcome [3] | Potency [4] | outcome [5] | Potency [6] | outcome [7] | outcome [8] | Potency [9] | Potency [10] | outcome [17] | outcome [12] | outcome [13] | outcome [14] | outcome [16] | outcome [15]
